Compounds without any hit were thinned out: in the full panel of roughly 83,000, 20% have a hit.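 Plates (96-well) were seeded with cells, treated with compound at one concentration, and incubated for 48 hours before percent growth was determined.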 The source made the active and inactive calls. Rule for the calls: active = growth percent below 10; inactive = the rest.
What follows are molecules tested on UACC-62 melanoma (assay: NCI-60 one-dose screen, 48 h (100 = growth as untreated, 0 = no growth, -100 = all killed)). Details: 10 µM unless noted.

| Structure (SMILES) | growth |
| --- | --- |
| CNc1cc(C(=O)O)nc(NC)n1 | 97.8% (inactive) |
| Brc1ccc2c(c1)CN(C1CCCCC1)CO2 | 105% (inactive) |
| CCN=C1C=CC(=C(c2ccc(N(CC)CC)cc2)c2ccc(N(CC)CC)cc2)c2ccccc21 | -37.4% (active) |
| O=C(CSc1nc2ccc([N+](=O)[O-])cc2[nH]1)Nc1ccc(F)c(Cl)c1 | 5.92% (active) |
| COc1ccc(-c2ccc(NNC(=O)c3ccc(F)cc3)nn2)cc1OC | 88.6% (inactive) |
| CCOC(CNC(=O)c1cccc([N+](=O)[O-])c1)OCC | 88% (inactive) |
| CN(C)C(=S)Sc1ccc([N+](=O)[O-])cc1[N+](=O)[O-] | 33.5% (inactive) |
| CCN(CC)CC(C)Nc1ccc(C)c2sc3ccccc3c(=O)c12 (stereo unspecified) | 3.87% (active) |
| CN(C)Cc1ccc[nH]1 | 91.6% (inactive) |
| CNC(=O)c1cc(Oc2cccc3nc(NC(=O)Nc4cc(C(F)(F)F)cc(C(F)(F)F)c4)ccc23)ccn1 | 41.4% (inactive) |
| CC1=CC[C@@H]2C(C)(C)[C@@H](O)CC[C@@]2(C)[C@@H]1COc1ccc2ccc(=O)oc2c1 | 22.9% (inactive) |
| CC(=O)CC(=O)SC1=NCCS1 | 115% (inactive) |
| CSc1cccc([N+](=O)[O-])c1 | 98% (inactive) |
| O=C1/C(=C\c2cccn2Cc2ccccc2)c2ccccc2N1c1c(Cl)cccc1Cl | 42% (inactive) |
| COc1ncnc2c(-c3ccccc3)cn(COCc3ccccc3)c12 | 40.4% (inactive) |
| C=C(C)[C@@H]1CC[C@]2(C(=O)NCCCN)CC[C@]3(C)[C@H](CC[C@@H]4[C@@]5(C)CC[C@H](O)C(C)(C)[C@@H]5CC[C@]43C)[C@@H]12 | -22.6% [100 µM] (active) |
| COc1ccc(/C=C/C=C\C(=O)c2ccc(-n3ccnc3)cc2)cc1 | 79.1% (inactive) |
| Cc1ccccc1-n1nnc(C(=O)Nc2nc3ccc(F)cc3s2)c1C | 59.2% (inactive) |
| O=C(N/N=C/c1ccc([N+](=O)[O-])cc1)c1ccc(Br)o1 | 99.6% (inactive) |

| Structure (SMILES) | growth |
| --- | --- |
| Cc1nc(-c2ccccc2)sc1CC#N | 106% (inactive) |
| O=S(=O)(/N=c1/n(-c2ccccc2)nc2n1CCN2C1=NCCN1)c1ccc(-c2ccccc2)cc1 | 109% (inactive) |
| Nc1ccc2c(c1)Cc1cc(NC(=O)C(F)(F)F)ccc1-2 | 93.7% (inactive) |
| O=C(Nc1ccc(C(=O)/C=C/c2ccc(N3CCOCC3)cc2)cc1)Nc1ccc([N+](=O)[O-])cc1 | 79.6% (inactive) |
| C=CCc1nc2ccccc2s1 | 106% (inactive) |
| O=C(Nc1cc(F)cc2cccnc12)c1cnc(N2CCNCC2)cn1 | 101% (inactive) |
| C[n+]1c2ccccc2nc2c(N)cc(N)cc21 | 93% (inactive) |
| CCOC(=O)CCC[P+](c1ccccc1)(c1ccccc1)c1ccccc1 | 65% (inactive) |
| COc1ccc2nc3ccccc3c(NCCNCCO)c2c1 | -70.2% (active) |
| c1nc(N2CCOCC2)c2[nH]ccc2n1 | 103% (inactive) |
| Oc1c(CNCCNCc2cc(Cl)cc(Cc3ccccc3)c2O)cc(Cl)cc1Cc1ccccc1 | -11.5% (active) |
| COc1cc(Cl)cc(-c2nn(C(=O)NS(=O)(=O)c3ccccc3)cc2-c2ccncc2)c1 | 82.7% (inactive) |
| COc1cccc(-c2[nH]c(=S)ncc2C(=O)c2ccccc2)c1 | 74.3% (inactive) |
| CC(C)(C)c1cc(C(=O)Nc2ccccc2C(=O)NCCN)cc(C(C)(C)C)c1 | -58.3% (active) |
| N=C(N)c1ccc(-c2ccc(-c3ccc(-c4cccs4)s3)s2)cc1F | 97.2% (inactive) |
| Cc1c(Cn2cc(COc3ccc(Br)cc3)nn2)c(C)c(Cn2cc(COc3ccc(Br)cc3)nn2)c(C)c1Cn1cc(COc2ccc(Br)cc2)nn1 | 76.9% (inactive) |
| CCc1ccc(-c2ccc(COc3ccc(CC4SC(=O)NC4=O)cc3)cc2)cc1 (stereo unspecified) | 60.2% (inactive) |
| Cc1ccc(N)c(O)c1 | 101% (inactive) |
| CCCCN(CCCC)CC(O)c1ccc(OCc2ccccc2)c2ccccc12 (stereo unspecified) | 95.5% (inactive) |

Each molecule was assayed on LOX IMVI melanoma in the same assay as above. Details: 10 µM unless noted.

| Structure (SMILES) | growth |
| --- | --- |
| CNc1cc(C(=O)O)nc(NC)n1 | 99.8% (inactive) |
| Brc1ccc2c(c1)CN(C1CCCCC1)CO2 | 95.1% (inactive) |
| CCN=C1C=CC(=C(c2ccc(N(CC)CC)cc2)c2ccc(N(CC)CC)cc2)c2ccccc21 | -64.6% (active) |
| O=C(CSc1nc2ccc([N+](=O)[O-])cc2[nH]1)Nc1ccc(F)c(Cl)c1 | 24.2% (inactive) |
| COc1ccc(-c2ccc(NNC(=O)c3ccc(F)cc3)nn2)cc1OC | 44.2% (inactive) |
| CCOC(CNC(=O)c1cccc([N+](=O)[O-])c1)OCC | 89.1% (inactive) |
| CN(C)C(=S)Sc1ccc([N+](=O)[O-])cc1[N+](=O)[O-] | -4.79% (active) |
| CCN(CC)CC(C)Nc1ccc(C)c2sc3ccccc3c(=O)c12 (stereo unspecified) | 23.3% (inactive) |
| CN(C)Cc1ccc[nH]1 | 81.3% (inactive) |
| CNC(=O)c1cc(Oc2cccc3nc(NC(=O)Nc4cc(C(F)(F)F)cc(C(F)(F)F)c4)ccc23)ccn1 | 12.7% (inactive) |
| CC1=CC[C@@H]2C(C)(C)[C@@H](O)CC[C@@]2(C)[C@@H]1COc1ccc2ccc(=O)oc2c1 | 52.2% (inactive) |
| CC(=O)CC(=O)SC1=NCCS1 | 97.7% (inactive) |
| CSc1cccc([N+](=O)[O-])c1 | 92.5% (inactive) |
| O=C1/C(=C\c2cccn2Cc2ccccc2)c2ccccc2N1c1c(Cl)cccc1Cl | 88.8% (inactive) |
| COc1ncnc2c(-c3ccccc3)cn(COCc3ccccc3)c12 | 56% (inactive) |
| C=C(C)[C@@H]1CC[C@]2(C(=O)NCCCN)CC[C@]3(C)[C@H](CC[C@@H]4[C@@]5(C)CC[C@H](O)C(C)(C)[C@@H]5CC[C@]43C)[C@@H]12 | 1.37% [100 µM] (active) |
| COc1ccc(/C=C/C=C\C(=O)c2ccc(-n3ccnc3)cc2)cc1 | 93.5% (inactive) |
| Cc1ccccc1-n1nnc(C(=O)Nc2nc3ccc(F)cc3s2)c1C | 75% (inactive) |
| O=C(N/N=C/c1ccc([N+](=O)[O-])cc1)c1ccc(Br)o1 | 98% (inactive) |

| Structure (SMILES) | growth |
| --- | --- |
| Cc1nc(-c2ccccc2)sc1CC#N | 102% (inactive) |
| O=S(=O)(/N=c1/n(-c2ccccc2)nc2n1CCN2C1=NCCN1)c1ccc(-c2ccccc2)cc1 | 93% (inactive) |
| Nc1ccc2c(c1)Cc1cc(NC(=O)C(F)(F)F)ccc1-2 | 102% (inactive) |
| O=C(Nc1ccc(C(=O)/C=C/c2ccc(N3CCOCC3)cc2)cc1)Nc1ccc([N+](=O)[O-])cc1 | 107% (inactive) |
| C=CCc1nc2ccccc2s1 | 99.3% (inactive) |
| O=C(Nc1cc(F)cc2cccnc12)c1cnc(N2CCNCC2)cn1 | 65.8% (inactive) |
| C[n+]1c2ccccc2nc2c(N)cc(N)cc21 | 77.3% (inactive) |
| CCOC(=O)CCC[P+](c1ccccc1)(c1ccccc1)c1ccccc1 | 83% (inactive) |
| COc1ccc2nc3ccccc3c(NCCNCCO)c2c1 | -52.2% (active) |
| c1nc(N2CCOCC2)c2[nH]ccc2n1 | 99.8% (inactive) |
| Oc1c(CNCCNCc2cc(Cl)cc(Cc3ccccc3)c2O)cc(Cl)cc1Cc1ccccc1 | 4.57% (active) |
| COc1cc(Cl)cc(-c2nn(C(=O)NS(=O)(=O)c3ccccc3)cc2-c2ccncc2)c1 | 59.1% (inactive) |
| COc1cccc(-c2[nH]c(=S)ncc2C(=O)c2ccccc2)c1 | 72.4% (inactive) |
| CC(C)(C)c1cc(C(=O)Nc2ccccc2C(=O)NCCN)cc(C(C)(C)C)c1 | -98.5% (active) |
| N=C(N)c1ccc(-c2ccc(-c3ccc(-c4cccs4)s3)s2)cc1F | 95.9% (inactive) |
| Cc1c(Cn2cc(COc3ccc(Br)cc3)nn2)c(C)c(Cn2cc(COc3ccc(Br)cc3)nn2)c(C)c1Cn1cc(COc2ccc(Br)cc2)nn1 | 35% (inactive) |
| CCc1ccc(-c2ccc(COc3ccc(CC4SC(=O)NC4=O)cc3)cc2)cc1 (stereo unspecified) | 63.3% (inactive) |
| Cc1ccc(N)c(O)c1 | 86.6% (inactive) |
| CCCCN(CCCC)CC(O)c1ccc(OCc2ccccc2)c2ccccc12 (stereo unspecified) | 60.8% (inactive) |

Source: PubChem BioAssay (NCI)
